Activity calls are given as the source filed them. Unless noted, the rule behind the calls is not given here.

The values below come from PubChem BioAssay.

Experiment [1] relates to Wnt5a (protein binding on small-molecule microarray). Kind of experiment: small molecules binding Wnt5a protein – biophysical, small-molecule microarray, 635/667 nm fluorescence, primary screen (AID 1142).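 Note: fluorescence read at 667 nm with signal to noise per printed feature.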 The conditions noted are these: 635 nm fluorescence, higher = more signal.
Experiment [2] is described as follows: ATP-based viability of Huh7 replicon cells – cell-based, CellTiter-Glo luminescence, basal, 48 h, cytotoxicity control for HCV replication inhibitor project, primary screen (AID 1143).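 Note: Huh7 hepatoma cells carrying a hepatitis C replication reporter with no stimulus; test concentration not given here.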 The following applies: higher = more signal, called active from +8 up or from −8 down. For orientation: A replicon is a self-replicating genome or part of one, used to study replication in cells.

Experiment [3] in a line: Pseudomonas biofilm growth suppression – PAO1 strain, BacTiter-Glo luminescence, LB-PBS, primary screen (AID 1144). The following applies: P. aeruginosa PAO1 biofilm, 12 h, higher = more signal.
A short description of experiment [4]: basal CRE-LacZ reporter activity in PC12 – cell-based, unstimulated, primary screen (AID 1145). The following applies: no forskolin, luminescence, 4.5 h, higher = more signal, called active from +8 up or from −8 down.
Experiment [5] can be described thus: forskolin-driven CRE-LacZ activity in PC12 – cell-based, CRE-LacZ reporter, forskolin-stimulated, primary screen (AID 1146).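 Note: PC12 cells with 6xCRE LacZ reporter stimulated by forskolin 10 µM; beta-galactosidase reporter signal reflecting CREB driven transcription.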 The conditions noted are these: luminescence, 4.5 h, higher = more signal, called active from +8 up or from −8 down.
Experiment [6] concerns the target Streptavidin (Streptomyces avidinii) (UniProt P22629). As to the kind of experiment: compounds binding control protein streptavidin – biophysical, small-molecule microarray, 635/667 nm fluorescence, artefact control for SMM compound annotation, primary screen (AID 1147).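 Note: signal reflects streptavidin binding to arrayed compounds as a control protein.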 The following applies: higher = more signal.
Experiment [7] is described as follows: probe aInhba binding on compound microarray – biochemical, small-molecule microarray, 635/667 nm fluorescence, primary screen (AID 1148).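 Note: score merges 667nm spot fluorescence with signal-to-noise for antibody binding to printed compounds.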 The conditions noted are these: higher = more signal.
For experiment [8], the target named is Torsin-1A (Homo sapiens) (UniProt O14656). Kind of experiment: TOR1A wild-type binding on microarray – cell lysate, small-molecule microarray, lysate, 635/667 nm, primary screen (AID 1149). The following applies: COS7 hTOR1A-WT lysate, 635 nm fluorescence, higher = more signal.
For experiment [9] the target is unchanged. As to the kind of experiment: torsin A mutant lysate binding on microarrays – cell lysate, small-molecule microarray, COS7 lysate, 635/667 nm fluorescence, primary screen (AID 1150).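 Note: score pools 667 nm emission and signal to noise measuring lysate protein binding.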 The following applies: COS7 hTOR1A mutant lysate, 635 nm fluorescence, higher = more signal.
Experiment [10] relates to Sonic hedgehog protein (Shh). Kind of experiment: Sonic hedgehog microarray binding compounds – biochemical, small-molecule microarray, 635/667 nm fluorescence, primary screen (AID 1151).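 Note: Shh protein binding to compounds spotted on small-molecule microarray slides; score combines spot fluorescence intensity with signal-to-noise across triplicate slides.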 The conditions noted are these: 635 nm fluorescence, higher = more signal.

Sequence of Torsin-1A (Homo sapiens) (O14656 whole entry, looked up): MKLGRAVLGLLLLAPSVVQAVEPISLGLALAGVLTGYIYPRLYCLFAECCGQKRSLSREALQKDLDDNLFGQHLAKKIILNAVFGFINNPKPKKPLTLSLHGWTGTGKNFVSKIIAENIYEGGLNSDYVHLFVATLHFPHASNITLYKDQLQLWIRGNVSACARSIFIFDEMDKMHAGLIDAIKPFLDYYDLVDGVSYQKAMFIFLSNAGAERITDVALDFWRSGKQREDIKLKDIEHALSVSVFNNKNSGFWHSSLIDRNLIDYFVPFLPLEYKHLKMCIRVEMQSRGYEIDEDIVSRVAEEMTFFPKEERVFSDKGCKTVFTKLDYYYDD
Sequence of Streptavidin (Streptomyces avidinii) (P22629 whole entry, looked up): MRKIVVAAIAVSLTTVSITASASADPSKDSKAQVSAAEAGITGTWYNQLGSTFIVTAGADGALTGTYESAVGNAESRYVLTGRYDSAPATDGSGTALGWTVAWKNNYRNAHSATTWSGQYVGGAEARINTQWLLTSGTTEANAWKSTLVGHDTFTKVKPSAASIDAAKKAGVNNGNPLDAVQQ

On to `O=C1O[C@@H](c2ccccc2)[C@@H](c2ccccc2)N2[C@@H](c3ccccc3OCCO)[C@]3(C(=O)Nc4ccc(C#CC5(O)CCCCCC5)cc43)[C@@H](C(=O)Nc3nc4ccccc4s3)[C@H]12`, for which the composite z-score was 0.555 in [1]; 1.22 in [6]; -0.0195 in experiment [7]; 0.711 with Torsin-1A (Homo sapiens) [8]; 0.659 with Torsin-1A (Homo sapiens) [9]; 0.902 in [10]. For the same compound, the z-score in [2] is -5 (inactive); in experiment [3] it was 0.207 (inactive); in experiment [4], 0.224 (inactive); in experiment [5] it was 0.474 (inactive).

On to `Cc1ccc(S[C@]2(C(=O)NC3CC3)CC(=O)N(C3CCCCC3)[C@@H]2c2ccc(CO)cc2I)cc1`, for which the composite z-score was 0.136 in experiment [1]; 0.936 in experiment [6]; -0.0375 in experiment [7]; 0.254 in the experiment with Torsin-1A (Homo sapiens) [8]; 0.582 with Torsin-1A (Homo sapiens) [9]; 1.77 in experiment [10]. The z-score was -3.4 (inactive) in experiment [2], -0.128 (inactive) in [3], 0.362 (inactive) in experiment [4] and 0.681 (inactive) in [5].

Regarding `COCCOC(=O)N1C(=O)[C@@]2(c3cc(C#CCNC(N)=O)ccc31)[C@H](c1ccc(O)cc1)N1[C@H](c3ccccc3)[C@H](c3ccccc3)OC(=O)[C@H]1[C@@H]2C(=O)NC[C@H](O)c1ccccc1`, the composite z-score is 0.545 in experiment [1]; -0.0027 in experiment [6]; 0.415 in experiment [7]; 0.76 with Torsin-1A (Homo sapiens) [8]; 0.353 with Torsin-1A (Homo sapiens) [9]; 1.75 in experiment [10]. Moreover, the z-score in experiment [2] is 0.123 (inactive); in experiment [3], 0.00448 (inactive); in experiment [4], -0.606 (inactive); in experiment [5], -0.197 (inactive).

In the case of `CC(C)Cc1ccc(CN2CC[C@@H](NS(=O)(=O)c3ccccc3)C2)cc1`, the composite z-score is -0.353 in experiment [1]; -0.369 in [6]; -0.188 in experiment [7]; -0.957 with Torsin-1A (Homo sapiens) [8]; -0.274 with Torsin-1A (Homo sapiens) [9]; 1.45 in experiment [10]. Besides, the z-score was -5.08 (inactive) in experiment [2], -0.721 (inactive) in [3], 0.224 (inactive) in experiment [4] and -0.138 (inactive) in [5].

With `CCC(CC)C(O)C1C=CC2C(=O)N(c3ccccc3)C(=O)C2N1Nc1ccc(C#N)cc1` (stereo not given), the composite z-score is 0.658 in experiment [1]; 1.24 in experiment [6]; 0.75 in [7]; 0.223 with Torsin-1A (Homo sapiens) [8]; 0.775 with Torsin-1A (Homo sapiens) [9]; -0.41 in [10]. Moreover, the z-score is 0.625 (inactive) in experiment [2], -0.939 (inactive) in experiment [3], 1.01 (inactive) in experiment [4] and 0.435 (inactive) in experiment [5].

For `CC(C)NC(=O)[C@@H]1c2ccccc2C(=O)N(Cc2ccccc2Cl)[C@H]1c1ccc(CO)cc1`, the composite z-score in experiment [1] was -0.243; in experiment [6] it was -0.418; in [7], -0.179; with Torsin-1A (Homo sapiens) [8], 0.267; with Torsin-1A (Homo sapiens) [9], 0.343; in experiment [10], 0.0599. The z-score is -0.485 (inactive) in experiment [2], 0.471 (inactive) in experiment [3], 0.145 (inactive) in [4] and -0.47 (inactive) in experiment [5].

Consider `C=CCC(OC(C)=O)[C@@H]1[C@@H](N(Cc2ccc(-c3ccccc3)cc2)C(=O)Cc2ccc(F)cc2)c2cc(OCCCO)ccc2N1C(=O)c1ccc2ccccc2n1` (stereo not given in full), for which the composite z-score is -0.212 in experiment [1]; 0.171 in experiment [6]; 0.151 in [7]; 0.226 with Torsin-1A (Homo sapiens) [8]; 0.0886 in the experiment with Torsin-1A (Homo sapiens) [9]; 0.321 in experiment [10]. Besides, the z-score in [2] is 0.0753 (inactive); in experiment [3] it was -0.201 (inactive); in [4] it was 2.31 (inactive); in experiment [5] it was -0.116 (inactive).

In the case of `CS(=O)(=O)CCOC(=O)C1=CC(c2ccc(CO)cc2)=CC(C2CC2)N(Cc2cc3c(cc2Br)OCO3)C=C1C(=O)OCCS(C)(=O)=O` (stereo not given), the composite z-score in experiment [1] was 0.377; in experiment [6], 1.54; in experiment [7], -0.0645; in the experiment with Torsin-1A (Homo sapiens) [8], 0.0194; in the experiment with Torsin-1A (Homo sapiens) [9], 1.45; in experiment [10] it was 0.595. Further, the z-score in experiment [2] is -3.38 (inactive); in experiment [3], -0.992 (inactive); in experiment [4], 5.81 (inactive); in experiment [5], -2.41 (inactive).

As for `CCOC(=O)C1=CCC(c2ccc([N+](=O)[O-])cc2)N(S(=O)(=O)c2ccc(C)cc2)C1` (stereo not given), the composite z-score in experiment [1] was 0.0898; in experiment [6], 0.653; in experiment [7], 0.111; in the experiment with Torsin-1A (Homo sapiens) [8] it was 0.242; with Torsin-1A (Homo sapiens) [9], 0.103; in experiment [10] it was -0.377. For the same compound, the z-score in experiment [2] was -3.94 (inactive); in experiment [3], 0.203 (inactive); in [4] it was 0.687 (inactive); in experiment [5], 0.264 (inactive).

For `CN1C(=O)C2C(C1=O)C1C=C(CCCO)C2C(c2cccs2)N1C` (stereo not given), the composite z-score in experiment [1] is 0.0691; in [6], -0.96; in experiment [7], 0.141; with Torsin-1A (Homo sapiens) [8], -0.381; in the experiment with Torsin-1A (Homo sapiens) [9] it was -0.332; in experiment [10], -0.11. The z-score is -0.273 (inactive) in [2], 0.0748 (inactive) in [3], 0.236 (inactive) in experiment [4] and 0.289 (inactive) in [5].

For `C=CCN1C(=O)[C@]2(O[C@H](CCO)[C@@H]([Si](C)(C)c3ccc(OC)cc3)[C@@H]2C)c2cc(NC(=O)[C@H](C)O)ccc21`, the composite z-score stood at 0.276 in experiment [1]; 0.553 in [6]; 0.339 in experiment [7]; 0.725 with Torsin-1A (Homo sapiens) [8]; 0.499 with Torsin-1A (Homo sapiens) [9]; 1.34 in experiment [10]. Further, the z-score in experiment [2] is -6.12 (inactive); in experiment [3], 1.01 (inactive); in [4] it was 6.89 (inactive); in experiment [5] it was -0.144 (inactive).

Turning to `CC(=O)NCCCC[C@@H]1NC(=O)[C@@H]2C[C@H](C(=O)NCCCCCCNC(=O)CS)[C@H](c3ccc(O)cc3)N2C1=O`, the composite z-score in [1] was -0.126; in experiment [6], 0.453; in [7], -0.0944; with Torsin-1A (Homo sapiens) [8] it was 0.957; with Torsin-1A (Homo sapiens) [9], 0.936; in experiment [10] it was 0.377. Besides, the z-score in [2] was 0.448 (inactive); in [3], -0.388 (inactive); in [4] it was -0.268 (inactive); in [5] it was -0.277 (inactive).

Take `C=C(COC)/C(=C/C[C@H](OC(=O)c1ccncc1)c1cccc(OCCO)c1)c1cc(C(=O)OC)ccc1OC`: the composite z-score was 0.176 in experiment [1]; -0.258 in [6]; -0.024 in experiment [7]; 0.63 in the experiment with Torsin-1A (Homo sapiens) [8]; 0.849 with Torsin-1A (Homo sapiens) [9]; 1.38 in [10]. In addition, the z-score in [2] is -0.865 (inactive); in [3], 0.358 (inactive); in experiment [4], 8.63 (active); in [5] it was -0.616 (inactive).

Regarding `CN1CCC(CCCO)=CC1c1ccc(CN2CCCC2)cc1` (stereo not given), the composite z-score in experiment [1] is 0.958; in experiment [6], 0.825; in experiment [7] it was 0.0096; with Torsin-1A (Homo sapiens) [8], 3.12; with Torsin-1A (Homo sapiens) [9], 2.86; in experiment [10], 2.08. The z-score in [2] was -0.428 (inactive); in experiment [3], -0.692 (inactive); in [4], -0.974 (inactive); in experiment [5], 0.239 (inactive).
